A selection: hits, their analogues and other compounds. The true share with any hit is near 3.5%.
FBW7 act = human FBW7 E3 ligase activation, primary screen; actives 0.13% (n = 650,000); normalized activity (activation), % at 26.1 µM; AlphaScreen FBW7–phospho-cyclin E peptide binding, activator screen; in the data active means normalized activity above about 1.9%;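 further: purified mutant Fbw7 with reduced substrate affinity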
GPR151 ag = activates the human receptor GPR151 | PathHunter beta-arrestin GPR151 cells, luminescence | AID 1508602 | actives 1% (n = 650,000) | activation, % at 11.2 µM; in the data active means activation above about 4.9%
MITF inh = blocks human microphthalmia-associated transcription factor. inhibition, % at 2.6 µM. O75030. AlphaScreen MITF homodimerization, bead proximity signal. actives 0.91% (n = 650,000). AID 1259374; in the data active means inhibition above about 50%
TEAD-YAP inh = TEAD-YAP interaction inhibition | HEK-TIYL cells, TEAD-Gal4/YAP UAS-luciferase luminescence | inhibition, % at 9.12 µM | actives 1.4% (n = 640,000); in the data active means inhibition above about 32%
GPR151 confirm = confirmation of human GPR151 activators; shares compounds with GPR151 ag; AID 1508609; 6,700 tested, under 10 active; GPR151 PathHunter beta-arrestin cells, luminescence, 90 min; % of EA-reagent control over plate median; activation, % at 11.2 µM;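 active means mean percent activation across replicates above the confirmation screen cutoff of 4.91%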
GPR119 counter = GPR119 activation, counter-screen for GPR151 activators | shares compounds with GPR151 ag | GPR119 PathHunter beta-arrestin cells, luminescence, 90 min; 0 = compound-well median, 100 = enzyme-acceptor control | activation, % at 11.2 µM | actives 0.3% (n = 6,700);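 active means mean percent activation in the counterscreen above 29.09%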;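 further: counterscreen on off-target GPR119 to flag nonselective hits from the GPR151 activator screen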
Target sequence (Q8TDV5 whole entry, looked up): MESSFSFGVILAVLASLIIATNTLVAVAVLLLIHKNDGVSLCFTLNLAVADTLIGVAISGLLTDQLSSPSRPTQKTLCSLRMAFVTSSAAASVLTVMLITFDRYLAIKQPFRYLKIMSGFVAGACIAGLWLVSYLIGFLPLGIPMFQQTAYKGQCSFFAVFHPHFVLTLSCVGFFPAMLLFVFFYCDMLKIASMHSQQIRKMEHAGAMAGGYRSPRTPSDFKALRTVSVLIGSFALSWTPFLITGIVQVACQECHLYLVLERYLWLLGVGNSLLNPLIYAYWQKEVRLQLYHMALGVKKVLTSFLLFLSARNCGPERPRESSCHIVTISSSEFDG
Of the large screens only hits and unclear results are named; the others gave an inactive call (follow-up assays come after a bar, where shown).

CCOC(=O)C(CC(C)C)NS(=O)(=O)c1ccc([N+](=O)[O-])cc1 (centres undefined)	none
CCn1c(N)c(C(=O)NCC2CCCO2)sc1=S (centres undefined)	GPR151 ag 5.6 | GPR151 confirm inactive | GPR119 counter inactive
CCCC(=O)NCCc1ccc(F)cc1	GPR151 ag 19 | GPR151 confirm inactive | GPR119 counter inactive
O=C(CC12CC3CC(CC(C3)C1)C2)Nc1cccc2ncccc12	GPR151 ag 6.3 | GPR151 confirm inactive | GPR119 counter inactive
O=C(Cc1cn(-c2ccc(Cl)nn2)c2ccccc12)NCCN1CCOCC1	GPR151 ag 7.8 | GPR151 confirm inactive | GPR119 counter inactive
CCOC(=O)c1ccc(NC(=O)CCSc2nc(N)c3c(C)c(C)sc3n2)cc1	GPR151 ag 6.8 | GPR151 confirm inactive | GPR119 counter inactive
CSc1ccc(CNc2ncc(-c3ccccc3)n2C)cc1	GPR151 ag 7.7 | GPR151 confirm inactive | GPR119 counter inactive
O=C(O)c1ccc(/C=C/c2nc3ccccc3s2)cc1	none
CCC(CC)C(=O)O/N=C(\N)Cc1ccc(OC)cc1	GPR151 ag 9.3 | GPR151 confirm inactive | GPR119 counter inactive
CCN(CC)C(=O)COc1ccc2c(C)cc(=O)oc2c1C	none
O=[N+]([O-])c1ccc(N2CCN(Cc3cccc([N+](=O)[O-])c3)CC2)cc1	none
O=C(c1ccccc1)c1ccc2nc(-c3ccc(NC(=O)c4ccccc4Cl)cc3)[nH]c2c1	none
COCCNC(=O)C1CCC(CNS(=O)(=O)c2ccc(OC)cc2)CC1 (centres undefined)	GPR151 ag 6.0 | GPR151 confirm inactive | GPR119 counter inactive
O=C(CNC1CCCCCC1)Nc1ccc(C(=O)N2CCCCC2)cc1	none
O=c1/c(=C/c2ccc([N+](=O)[O-])o2)sc2nc3ccccc3n12	none
CC12COC3(C(=O)Nc4ccccc4)CC1CCC32C (centres undefined)	none
CCc1ccc(NC(=O)C(CC)Sc2nc3cc(OC)c(OC)cc3c(=O)n2CCc2ccc(Cl)cc2)cc1 (centres undefined)	GPR151 ag 6.5 | GPR151 confirm inactive | GPR119 counter inactive
CSc1ccc(CN2CCc3nnc(CNC(=O)C4CCCN(C)C4)n3CC2)cc1 (centres undefined)	none
COc1cc(C)ccc1OCc1cc(C(=O)N2CCSCC2)no1	GPR151 ag 6.0 | GPR151 confirm inactive | GPR119 counter inactive
COc1cccc(CCc2nnc(CCC(=O)NC(C)(C)C)o2)c1	none
COc1ccc(CNc2cc(C)nc(-c3ccccc3)n2)cc1	none
CN(C)c1ccc(/C=C2\C(=O)ON=C2c2ccccc2)cc1[N+](=O)[O-]	GPR151 ag 5.8, MITF inh 72 | GPR151 confirm inactive | GPR119 counter inactive
COc1ccc(N(CC(=O)Nc2ccccc2-c2ccccc2)S(C)(=O)=O)cc1	GPR151 ag 14.5 | GPR151 confirm inactive | GPR119 counter inactive
COc1ccc(Cc2nc(SCC(=O)Nc3cccc(C(=O)OC(C)C)c3)n[nH]2)cc1	GPR151 ag 5.8 | GPR151 confirm inactive | GPR119 counter inactive
Cc1cc(C)c(S(=O)(=O)Nc2cc3c4c(c2)CC(=O)N4CCC3)c(C)c1	GPR151 ag 5.0 | GPR151 confirm inactive | GPR119 counter inactive
CCc1ccc(N2C(=O)NC(=O)/C(=C/c3cc(OC)c(O)c(OC)c3)C2=O)cc1	none
O=C(Nc1cccc(N2CCC(NCc3cccc(F)c3F)CC2)c1)c1cccnc1	none
O=C(NCCc1ccc(O)cc1)c1cccc(N2CCC(N3CCOCC3)CC2)n1	GPR151 ag 5.6 | GPR151 confirm inactive | GPR119 counter inactive
CCCC(=O)Nc1ccc(S(=O)(=O)Nc2ccc(OCC)cc2)cc1	none
CC1C(=O)N(Cc2ccc(Cl)cc2Cl)C(=O)CS1=O (centres undefined)	GPR151 ag 6.6 | GPR151 confirm inactive | GPR119 counter inactive
O=C1CCC(N2CCCC2)CCN1Cc1ccccc1Cl (centres undefined)	none
Cc1nc(NC2=NCN(Cc3cccnc3)CN2)nc2ccccc12	GPR151 ag 7.7 | GPR151 confirm inactive | GPR119 counter inactive
O=C(c1ccc2c(c1)OCO2)N1CCN(c2ccc(Cl)cc2)CC1	GPR151 ag 5.5 | GPR151 confirm inactive | GPR119 counter inactive
Cc1ccc(N(CC(=O)N2CCOCC2)S(=O)(=O)c2ccccc2)cc1	GPR151 ag 9.1 | GPR151 confirm inactive | GPR119 counter inactive
Cc1cc(NC(=O)C(=O)NC(C)C)ccc1Br	GPR151 ag 6.4 | GPR151 confirm inactive | GPR119 counter inactive
O=C(CSc1ccc([N+](=O)[O-])cn1)Nc1cccc(C(F)(F)F)c1	GPR151 ag 5.6 | GPR151 confirm inactive | GPR119 counter inactive
O=C1CCC(c2ccccc2)=NN1c1ccccn1	none
Cc1cc(C)n(CC(C)N2CCC(n3nccc3NC(=O)CCCc3ccccc3)CC2)n1 (centres undefined)	GPR151 ag 7.2 | GPR151 confirm inactive | GPR119 counter inactive
CC(C)N(Cc1nc(-c2ccccc2)no1)C(=O)CCCN1C(=O)c2ccccc2C1=O	GPR151 ag 11 | GPR151 confirm inactive | GPR119 counter inactive
COc1cc([N+](=O)[O-])ccc1NC(=O)c1oc(=O)c2ccccc2c1-c1ccc(C)cc1	GPR151 ag 5.7 | GPR151 confirm inactive | GPR119 counter inactive
Cc1ccc(Br)c(NS(=O)(=O)c2cccc(C(=O)O)c2)c1	none
CCN1CCN(C(=S)Nc2cccc(OC)c2)CC1	none
COc1ccc(NC(=O)C2CC(=O)NC(Nc3nc4ccccc4s3)=N2)cc1 (centres undefined)	none
Cn1nccc1Nc1ccc(-n2cc(CC(=O)Nc3ccc(N4CCOCC4)cc3)c3ccccc32)nn1	none
COc1ccccc1CCNCc1c(C(=O)O)n(C)c2cc(C)ccc12	GPR151 ag 9.8 | GPR151 confirm inactive | GPR119 counter inactive
O=C(CN(C(=O)CCC(=O)Nc1nccs1)c1cccc(F)c1)NCC1CCCO1 (centres undefined)	GPR151 ag 9.2 | GPR151 confirm inactive | GPR119 counter inactive
Cc1ccc(NC(=O)Nc2nnc(N3CCCCC3)s2)c(C)c1	GPR151 ag 7.4 | GPR151 confirm inactive | GPR119 counter inactive
Cc1nn(-c2ccccc2)c2nc(-c3cccnc3)cc(C(=O)NN)c12	none
COc1ccc(C)cc1S(=O)(=O)NCC(c1cccs1)N1CCc2ccccc21 (centres undefined)	none
Cc1cccc(-n2c(O)c(/C=N/n3cnnc3)c(=O)[nH]c2=O)c1	GPR151 ag 5.3 | GPR151 confirm inactive | GPR119 counter inactive
OCC1CCN(C2CCCN(Cc3ccc4nonc4c3)C2)CC1 (centres undefined)	GPR151 ag 5.9 | GPR151 confirm inactive | GPR119 counter inactive
O=C1C(=O)N(Cc2cccnc2)C(c2ccncc2)/C1=C(\O)c1ccc(Cl)cc1 (centres undefined)	none
CCN(CC)C(=O)C1CCCN(c2nc(Nc3ccc(NC(C)=O)cc3)c3ncn(Cc4ccc(C(F)(F)F)cc4)c3n2)C1 (centres undefined)	none
CCc1nc(C(N)=O)c2[nH]c(=O)n(-c3ccc(OC)cc3)c2n1	none
Cc1cccc(NC(=O)C2C3C=CC4(O3)C2C(=O)N(CCCN2CCOCC2)C4C(=O)NC2CCCC(C)C2C)c1 (centres undefined)	none
Cc1cc(N2C(=O)NC(=O)/C(=C\c3ccccc3OCC#N)C2=O)ccc1Br	GPR151 ag 5.6 | GPR151 confirm inactive | GPR119 counter inactive

High-throughput results as filed in PubChem BioAssay.
